Inconclusive results are not listed. Active and inactive are the calls of the source. Unless noted, calls come from the whole dose curve; as a rule, active = well fitted curve in the direction sought with a large enough effect in the repeat runs; inconclusive = weak or mixed curves; inactive = no such curve, though single readings can be large; an effect the other way counts as inactive or inconclusive.
Key:
[1] = A CellTox Green Cytotoxicity Assay to monitor cytotoxicity in HEK293 cells - 32 hour (AID 1224881); note: nearly all actives have a fitted effect of over 40% in size; note: potency is the fitted concentration of half-maximal effect
How it was run: (§1)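 Dead-cell fluorescence measured kinetically: asymmetric cyanine dye, HEK293, 600 cells/well, 5 h settle, 23 nL cpd/DMSO, 37 C, reads 0–40 h every 8 h.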

[2] = A CellTox Green Cytotoxicity Assay to monitor cytotoxicity in HepG2 cells - 0 hour (AID 1224882); note: nearly all actives have a fitted effect of over 35% in size; note: potency is the fitted concentration of half-maximal effect
How it was run: (§2)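 First, HepG2 cells (600/well) mixed with reagent were plated; second, after 5 h at 37 C they received compounds via pintool; third, fluorescence was measured at 0 h through 40 h at 8 h intervals.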

[3] = A CellTox Green Cytotoxicity Assay to monitor cytotoxicity in HepG2 cells - 32 hour (AID 1224883); note: nearly all actives have a fitted effect of over 50% in size; note: potency is the fitted concentration of half-maximal effect
How it was run: as §2

[4] = A CellTox Green Cytotoxicity Assay to monitor cytotoxicity in HEK293 cells - 8 hour (AID 1224884); note: nearly all actives have a fitted effect of over 35% in size; note: potency is the fitted concentration of half-maximal effect
How it was run: as §1

[5] = qHTS RealTime-Glo MT Cell Viability Assay in HepG2 cells - 16 hour (AID 1224885); note: nearly all actives have a fitted effect of over 50% in size
How it was run: (§3)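 Compound treatment began 5 h after plating HepG2 cells (600/well) with NanoLuc luciferase and prosubstrate. Plates stayed at 37 C for 40 h; luminescence was captured at six time points, 0 h through 40 h.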

[6] = qHTS RealTime-Glo MT Cell Viability Assay in HEK293 cells - 24 hour (AID 1224886); note: top concentration of the series differs between compounds; nearly all actives have a fitted effect of over 50% in size
How it was run: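 Quantitative high-throughput screen of the Tox21 10K library in HEK293: cells and RealTime-Glo reagents plated together, compound added at 5 h, luminescence monitored through 40 h at 37 C.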

[7] = qHTS RealTime-Glo MT Cell Viability Assay in HEK293 cells - 8 hour (AID 1224887); note: top concentration of the series differs between compounds; nearly all actives have a fitted effect of over 50% in size
How it was run: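 600 HEK293 cells per well, dispensed already mixed with RealTime-Glo MT reagents. Compound dosing came 5 h later. The same wells were read for luminescence at 0, 8, 16, 24, 32 and 40 h of exposure at 37 C.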

[8] = A CellTox Green Cytotoxicity Assay to monitor cytotoxicity in HEK293 cells - 16 hour (AID 1224888); note: nearly all actives have a fitted effect of over 35% in size; note: potency is the fitted concentration of half-maximal effect
How it was run: as §1

[9] = qHTS RealTime-Glo MT Cell Viability Assay in HepG2 cells - 0 hour (AID 1224889); note: nearly all actives have a fitted effect of over 50% in size; note: potency is the fitted concentration of half-maximal effect
How it was run: as §3

[10] = A CellTox Green Cytotoxicity Assay to monitor cytotoxicity in HepG2 cells - 8 hour (AID 1224890); note: nearly all actives have a fitted effect of over 45% in size; note: potency is the fitted concentration of half-maximal effect
How it was run: as §2

[11] = qHTS assay to identify small molecule antagonists of the estrogen receptor alpha (ER-alpha) signaling pathway using the BG1 cell line in the presence of 0.1 nM 17-beta-estradiol - cell viability counter screen (AID 1259241); note: nearly all actives have a fitted effect of over 40% in size; note: potency is the fitted concentration of half-maximal effect
How it was run: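 VM7Luc4E2, 4,000 cells/well, phenol red-free medium + 10% charcoal-stripped FBS; 24 hr plating; cpd + 0.1 nM E2 final, 22 hr 37C/5% CO2; CellTiter-Fluor 30 min, fluorescence.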

[12] = qHTS assay to identify small molecule antagonists of the androgen receptor (AR) signaling pathway using the MDA cell line in the presence of 0.5 nM R1881 - cell viability counter screen (AID 1259242); note: nearly all actives have a fitted effect of over 45% in size; note: potency is the fitted concentration of half-maximal effect
How it was run: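 qHTS format. MDA-kb2 (MMTV-luc, AR/GR responsive) + cpd + 0.5 nM R1881 final, 16 hr 37C/0% CO2 → CellTiter-Fluor 30 min → fluorescence intensity.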

[13] = target: Estrogen receptor (Homo sapiens) (UniProt P03372); assay: qHTS assay to identify small molecule antagonists of the estrogen receptor alpha (ER-alpha) signaling pathway using the BG1 cell line in the presence of 0.1 nM 17-beta-estradiol (AID 1259244); note: nearly all actives have a fitted effect of over 50% in size; note: potency is the fitted concentration of half-maximal effect
Estrogen receptor (Homo sapiens), sequence (P03372 whole entry, looked up): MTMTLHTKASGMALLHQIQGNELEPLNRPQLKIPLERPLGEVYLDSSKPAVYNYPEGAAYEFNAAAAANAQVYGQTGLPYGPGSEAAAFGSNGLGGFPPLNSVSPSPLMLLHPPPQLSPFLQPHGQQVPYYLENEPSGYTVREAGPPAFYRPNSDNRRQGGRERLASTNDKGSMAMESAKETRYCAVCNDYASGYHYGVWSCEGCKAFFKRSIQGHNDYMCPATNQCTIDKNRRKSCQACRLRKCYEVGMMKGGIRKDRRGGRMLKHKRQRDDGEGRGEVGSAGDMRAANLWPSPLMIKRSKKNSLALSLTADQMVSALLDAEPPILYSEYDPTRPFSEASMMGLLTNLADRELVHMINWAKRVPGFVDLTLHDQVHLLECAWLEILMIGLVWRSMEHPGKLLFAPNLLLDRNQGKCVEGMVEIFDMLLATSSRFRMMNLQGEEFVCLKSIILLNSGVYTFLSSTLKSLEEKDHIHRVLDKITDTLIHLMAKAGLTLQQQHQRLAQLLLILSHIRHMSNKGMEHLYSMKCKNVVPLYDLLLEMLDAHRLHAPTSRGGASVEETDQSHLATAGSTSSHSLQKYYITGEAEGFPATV
How it was run: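 Reporter is a stably transfected luciferase under four estrogen responsive elements in VM7Luc4E2 cells expressing native full-length ER-alpha; inhibition of 0.1 nM (final) 17beta-estradiol-driven signal over 22 h is read by luminescence.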

[14] = qHTS assay to identify small molecule HDAC inhibitors (AID 1259364);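 note: wild-type HCT-116 cells with endogenous class I/II HDAC activity; top concentration of the series differs between compounds; nearly all actives have a fitted effect of over 45% in size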
How it was run: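 Quantitative high-throughput format: overnight-seeded HCT-116 cells got compounds for 2 hr at 37C; HDAC-Glo I/II reagent added, 30 min RT, luminescence measured.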

[15] = qHTS assay to identify small molecule HDAC inhibitors - cell viability counter screen (AID 1259365)
How it was run: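 Luminescence from CellTiter-Glo, developed 30min at room temperature, reports viability of wild-type HCT-116 cells treated 2hr with compounds at 37 C and 5% CO2 after overnight plating.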

[16] = qHTS assay to identify small molecule agonists of the sonic hedgehog signaling (Shh) pathway - cell viability counter screen (AID 1259366); note: nearly all actives have a fitted effect of over 50% in size; note: potency is the fitted concentration of half-maximal effect
How it was run: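 Cytotoxicity counter screen run in the same wells as the Shh reporter assay. NIH/3T3 cells carrying a Gli1 response element–driven luciferase were treated with DMSO-dissolved compounds for 24hr, and live-cell protease activity was measured with CellTiter-Fluor.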

[17] = qHTS assay to identify small molecule antagonists of the sonic hedgehog signaling (Shh) pathway - cell viability counter screen (AID 1259367); note: nearly all actives have a fitted effect of over 55% in size; note: potency is the fitted concentration of half-maximal effect
How it was run: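 Cytotoxicity was assessed in parallel with Shh reporter activity by measuring live-cell protease fluorescence (CellTiter-Fluor) in NIH/3T3 cells stably carrying Gli1-Luc, treated with compound under conditioned medium stimulation for 23 hr plus 1 hr reagent incubation.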

[18] = qHTS assay to identify small molecule agonists of the sonic hedgehog signaling (Shh) pathway (AID 1259368; calls by dose curve;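 note: NIH/3T3-derived 3T3Gli1-Luc cells carrying a stable Gli1-driven firefly luciferase reporter; series mostly up to about 92 µM; nearly all actives have a fitted effect of over 15% in size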)
How it was run: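 Quantitative high-throughput format using a Gli1-driven firefly luciferase reporter line derived from NIH/3T3 cells. After a 24 hr compound treatment at 37 C and 5% CO2, luminescence reported Gli1 response element activity.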

[19] = qHTS assay to identify small molecule phospholipidosis (PLD) inducers (AID 1259344; active = well fitted curve in the direction sought with a large enough effect; an effect the other way counts as inactive or inconclusive)
How it was run: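 Cells (HepG2, 900 per well) attach for 4 h, receive LipidTOX Red and compound together, incubate 24 h at 37 C, are fixed 30 min with paraformaldehyde/Hoechst, then imaged at one site per well.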

Measured: Potency

CC1=CCC(=C(C)C)CC1
inactive: [1] | [2] | [3] | [4] | [5] | [6] | [7] | [8] | [9] | [10] | [11] | [12] | [13] | [14] | [15] | [16] | [17] | [18]

Cc1cccc2cccnc12
inactive: [1] | [2] | [3] | [4] | [5] | [6] | [7] | [8] | [9] | [10] | [11] | [12] | [14] | [15] | [16] | [17] | [18]

O=[N+]([O-])c1cccc(C(F)(F)F)c1
inactive: [1] | [2] | [3] | [4] | [5] | [6] | [7] | [8] | [9] | [10] | [11] | [12] | [13] | [14] | [15] | [17] | [18]

Cc1nc(-c2ccc(Cl)cc2)oc1COC(C)(C)C(=O)O
inactive: [1] | [2] | [3] | [4] | [5] | [6] | [7] | [8] | [9] | [10] | [11] | [12] | [19] | [14] | [15] | [16] | [18]

C=CCn1c(=O)n(CC=C)c(=O)n(CC=C)c1=O
inactive: [1] | [2] | [3] | [4] | [5] | [6] | [7] | [8] | [9] | [10] | [11] | [12] | [14] | [15] | [16] | [18]

C#Cc1ccc(-c2ccccc2F)cc1
inactive: [1] | [2] | [3] | [4] | [5] | [6] | [7] | [8] | [9] | [10] | [11] | [12] | [13] | [14] | [15] | [16] | [18]

CCC(CC)C(C)CCOC(C)=O (stereo not given)
inactive: [1] | [2] | [3] | [4] | [5] | [6] | [7] | [8] | [9] | [10] | [11] | [12] | [14] | [15] | [16] | [17] | [18]

CCCCCCCC
inactive: [1] | [2] | [3] | [4] | [5] | [6] | [7] | [8] | [9] | [10] | [11] | [12] | [13] | [14] | [15] | [16] | [17] | [18]

CCCCCCCCCCCC(=O)OCC(C)OC(=O)CCCCC(=O)O (stereo not given)
inactive: [1] | [2] | [3] | [4] | [5] | [6] | [7] | [8] | [9] | [10] | [11] | [12] | [13] | [14] | [15] | [16] | [17] | [18]

S=c1nccc[nH]1
inactive: [1] | [2] | [3] | [4] | [5] | [6] | [7] | [8] | [9] | [10] | [11] | [12] | [13] | [14] | [15] | [16] | [17] | [18]

O=C(Nc1ccc2c(O)c(N=Nc3ccc(N=Nc4ccc(S(=O)(=O)O)cc4)cc3)c(S(=O)(=O)O)cc2c1)c1ccccc1
active: [11] 12.2 µM | [12] 27.3 µM | [13] 27.3 µM | [17] 21.7 µM
inactive: [1] | [2] | [3] | [4] | [6] | [7] | [8] | [10] | [14] | [18]

Clc1nnc(Cl)c2ccccc12
inactive: [1] | [2] | [3] | [4] | [5] | [6] | [7] | [8] | [9] | [10] | [11] | [13] | [14] | [15] | [18]

O=C1OC2(c3ccc(O)cc3Oc3cc(O)ccc32)c2ccc(N=C=S)cc21
active: [1] 17.7 µM | [2] 15.8 µM | [3] 15.8 µM | [4] 15.8 µM | [8] 12.5 µM | [9] 22.3 µM | [10] 15.8 µM
inactive: [11] | [12] | [14] | [15] | [17] | [18]

CCCCN(CCCC)CC(O)c1cc(Cl)cc2c1-c1ccc(Cl)cc1/C2=C/c1ccc(Cl)cc1 (stereo not given)
active: [3] 23.9 µM | [10] 13.4 µM | [16] 26.6 µM
inactive: [1] | [2] | [4] | [6] | [7] | [8] | [9] | [12] | [13] | [14] | [15] | [18]

— PubChem BioAssay (Tox21)
